From PubChem BioAssay (Tox21)
Results filed as inconclusive are left out. Calls of active or inactive are those of the source. Unless noted, calls come from the whole dose curve; as a rule, active = well fitted curve in the direction sought with a large enough effect in the repeat runs; inconclusive = weak or mixed curves; inactive = no such curve, though single readings can be large; an effect the other way counts as inactive or inconclusive.

Legend:
[1] = target: Thyrotropin receptor (Homo sapiens) (UniProt P16473); test: qHTS assay to identify small molecule antagonists of the thyroid stimulating hormone receptor (TSHR) signaling pathway (AID 1259385; calls by dose curve; note: nearly all actives have a fitted effect of over 20% in size)
Outline: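 Antagonist mode: compound-treated TSHR-expressing HEK293 cells were stimulated with 1.5 ng/mL TSH (final) in presence of Ro20-1724 for 30 min at RT. HTRF cAMP detection after 1 h; each compound tested at 15 concentrations, triplicate.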

[2] = qHTS assay to identify small molecule agonists of the estrogen receptor alpha (ER-alpha) signaling pathway in the presence of an antagonist - cell viability counter screen (AID 1259386);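 note: series mostly up to about 92 µM; cells exposed to compounds for 22 h at 37 °C before the viability read; nearly all actives have a fitted effect of over 30% in size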
Outline: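 ICI-182,780 at 10.0nM final accompanies the compound titration (15 concentrations, 22hr, 37C) on VM7Luc4E2 cells. The CellTiter-Fluor fluorescence readout runs in the same wells as the luciferase assay.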

[3] = target: Progesterone receptor (Homo sapiens) (UniProt P06401); test: qHTS assay to identify small molecule agonists of the progesterone receptor (PR) signaling pathway (AID 1346784; calls by dose curve; note: nearly all actives have a fitted effect of over 30% in size)
Outline: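 PR-UAS-bla HEK 293T cells (beta-lactamase reporter under UAS) in 2% charcoal-stripped FBS, dosed with 23 nL compound after 6 hr, incubated 16hr at 37C. LiveBLAzer B/G FRET substrate added, fluorescence read after 2 hours.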

[4] = target: Progesterone receptor (Homo sapiens) (UniProt P06401); test: qHTS assay to identify small molecule antagonists of the progesterone receptor (PR) signaling pathway (AID 1346795; active = well fitted inhibition curve with a large enough effect in the signal ratio in the repeat runs, not every such curve was filed as active; the % refers to the signal ratio)
Outline: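 PR-UAS-bla HEK293T cells with beta-lactamase reporter under UAS control, in 2% charcoal-stripped FBS, treated with compounds plus 1 nM promegestone (R5020, final) for 16 hr at 37C. Read-out: FRET beta-lactamase substrate fluorescence after 2 hr at room temperature.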

[5] = qHTS assay to identify small molecule agonists of the progesterone receptor (PR) signaling pathway - cell viability counter screen (AID 1346799; calls by dose curve; note: nearly all actives have a fitted effect of over 45% in size)
Outline: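 Counter screen in the PR-UAS-bla HEK293T wells (2% charcoal-stripped FBS, 16 h compound exposure at 37 C) after the bla read. CellTiter-Glo added, 30 min at room temperature, luminescence read as cell viability.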

[6] = qHTS assay to identify small molecule antagonists of the TGF-beta/Smad signaling pathway - cell viability counter screen (AID 1346824); note: nearly all actives have a fitted effect of over 50% in size
Outline: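 Cytotoxicity counter-screen run in the same wells as the beta-lactamase Smad reporter read: CellTiter-Glo luminescence after 30 min at room temperature. HEK 293T SBE-bla cells had 5 hr compound exposure at 37 C with TGF-beta1 (0.25 ng/mL stock).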

[7] = qHTS assay to identify small molecule agonists of the TGF-beta/Smad signaling pathway - cell viability counter screen (AID 1346829); note: top concentration of the series differs between compounds; nearly all actives have a fitted effect of over 45% in size
Outline: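 Same-well cytotoxicity: CellTiter-Glo added after the 2 hr room-temperature beta-lactamase substrate step, luminescence measured 30 min later; cells had 5 hr of compound at 37 C.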

[8] = qHTS assay to identify small molecule agonists of the TGF-beta/Smad signaling pathway (AID 1346859; active = well fitted activation curve with a large enough effect in the signal ratio in the repeat runs, not every such curve was filed as active; the % refers to the signal ratio; note: series mostly up to about 77 µM)
Outline: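 SBE-bla HEK293T cells plated overnight, then compound exposure for 5 h at 37 C. Beta-lactamase reporter read with LiveBLAzer B/G FRET substrate after 2 h at room temperature, fluorescence at 405 nm excitation, 460/530 nm emission.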

[9] = Human pregnane X receptor (PXR) small molecule agonists, qHTS cell viability counter screen (AID 1346977); note: nearly all actives have a fitted effect of over 50% in size
Outline: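 PXR-Luc HepG2 cells (2,000/well, 5% charcoal-stripped FBS) preincubated 5 hr, then exposed to compounds 24 hr at 37 C. Viability read in the same wells by CellTiter-Fluor fluorescence, reagent added at 23 hr, 1 hr incubation.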

[10] = Caspase-3/7 induction in HepG2 cells by small molecules, qHTS assay (AID 1346978); note: nearly all actives have a fitted effect of over 15% in size
Outline: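 Caspase-3/7 induction was measured by Caspase-Glo 3/7 luminescence (30 min, room temperature) after a 17 hr compound exposure of wild-type HepG2 cells seeded at 2,000 per well and pre-incubated 5 hr.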

[11] = Caspase-3/7 induction in CHO-K1 cells by small molecules, qHTS cell viability counter screen (AID 1346979); note: nearly all actives have a fitted effect of over 35% in size
Outline: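 Wild-type CHO-K1 cells (1,500/well) treated with compound after 5 h plating; after 16 h at 37C, viability read as CellTiter-Fluor fluorescence following 1 h reagent incubation, in the same wells as the caspase read.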

[12] = Caspase-3/7 induction in CHO-K1 cells by small molecules, qHTS assay (AID 1346980); note: nearly all actives have a fitted effect of over 15% in size
Outline: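 Luminescent Caspase-Glo 3/7 read (30min, room temperature) quantified apoptosis induction. Cells were wild-type CHO-K1, treated with compound for 17hr at 37 C and 5% CO2.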

[13] = Caspase-3/7 induction in HepG2 cells by small molecules, qHTS cell viability counter screen (AID 1346981); note: series mostly up to about 92 µM; nearly all actives have a fitted effect of over 30% in size
Outline: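 Multiplexed with the caspase-3/7 assay: HepG2 cells, 16 hr compound treatment, CellTiter-Fluor viability detection by fluorescence.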

[14] = target: Nuclear receptor subfamily 1 group I member 2 (Homo sapiens) (UniProt O75469); test: Human pregnane X receptor (PXR) small molecule agonists, qHTS assay (AID 1346982); note: nearly all actives have a fitted effect of over 35% in size; note: potency is the fitted concentration of half-maximal effect
Outline: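 We seeded PXR-Luc HepG2 cells in assay medium containing 5% charcoal-stripped FBS, added compounds 5 hr later, incubated 24 hr, and read luminescence with ONE-Glo reagent.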

[15] = target: Nuclear receptor subfamily 1 group I member 2 (Homo sapiens) (UniProt O75469); test: CYP3A4 induction through human pregnane X receptor (PXR) by small molecules, qHTS assay (AID 1346984); note: nearly all actives have a fitted effect of over 40% in size
Outline: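 qHTS, concentration-response format: HepG2 DPX-2 line, PXR/CYP3A4-luc. Exposure 24 h, 37C. Substrate Luciferin-IPA 3uM final, 3 h. Detection One-Glo, 30 min RT.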

[16] = target: Nuclear receptor subfamily 1 group I member 2 (Homo sapiens) (UniProt O75469); test: Human pregnane X receptor (PXR) activation by small molecules, qHTS assay (AID 1346985); note: nearly all actives have a fitted effect of over 40% in size
Outline: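 DPX-2 cells (HepG2 co-transfected with a PXR response element and a CYP3A4-promoter luciferase construct) were seeded at 2,000 per well, rested 5 hr at 37C, then exposed to DMSO-dissolved compounds for 24 hr. Activation was read as luciferase luminescence.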

[17] = target: Thyrotropin-releasing hormone receptor (Homo sapiens) (UniProt P34981); test: qHTS assay to identify small molecule antagonists of the thyrotropin-releasing hormone receptor (TRHR) signaling pathway (AID 1346877; active = well fitted inhibition curve with a large enough effect in the repeat runs, not every such curve was filed as active; note: series mostly up to about 51 µM)
Outline: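 Screening used HEK293 cells engineered with TRHR, with a brief 5 min room-temperature compound exposure preceding addition of TRH to 1 nM. The read-out was kinetic calcium-dye fluorescence, concentration-response from 15 doses in triplicate.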

[18] = target: Thyrotropin-releasing hormone receptor (Homo sapiens) (UniProt P34981); test: qHTS assay to identify small molecule agonists of the thyrotropin-releasing hormone receptor (TRHR) signaling pathway (AID 1346891; calls by dose curve; note: series mostly up to about 58 µM)
Outline: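 HEK293 cells expressing TRHR plated 18 h at 37 C/5% CO2, calcium dye-loaded 2 h at 37 C, then compound added (agonist mode); kinetic calcium fluorescence read 3 min at 1 s intervals; 15 concentrations in triplicate.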

[19] = qHTS assay to identify small molecule antagonists of the progesterone receptor (PR) signaling pathway - cell viability counter screen (AID 1346798); note: series mostly up to about 92 µM; nearly all actives have a fitted effect of over 50% in size
Outline: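 PR-UAS-bla HEK293T cells, 3,000/well in 2% charcoal-stripped FBS medium, dosed with compounds plus R5020 agonist and incubated 16 h at 37C. Viability then measured in the same wells by CellTiter-Glo luminescence after 30 min at RT.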

[20] = target: Nuclear receptor subfamily 1 group I member 2 (Rattus norvegicus) (UniProt Q9R1A7); test: Rat pregnane X receptor (rPXR) activation by small molecules, qHTS assay (AID 1346983); settings: rPXR luciferase reporter cells, One-Glo luminescence, 24 h; stronger effect = higher value; note: nearly all actives have a fitted effect of over 20% in size
Outline: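 Luminescent readout (One-Glo luciferase, 30 min room temperature) followed 24 hr compound treatment at 37 C of rPXR cells plated 2,000 per well and preincubated 5hr; qHTS format with compounds delivered in DMSO.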
% is set by controls: 0 for no effect and ±100 for the full control effect.

Sequence of Progesterone receptor (Homo sapiens) (P06401 whole entry, looked up): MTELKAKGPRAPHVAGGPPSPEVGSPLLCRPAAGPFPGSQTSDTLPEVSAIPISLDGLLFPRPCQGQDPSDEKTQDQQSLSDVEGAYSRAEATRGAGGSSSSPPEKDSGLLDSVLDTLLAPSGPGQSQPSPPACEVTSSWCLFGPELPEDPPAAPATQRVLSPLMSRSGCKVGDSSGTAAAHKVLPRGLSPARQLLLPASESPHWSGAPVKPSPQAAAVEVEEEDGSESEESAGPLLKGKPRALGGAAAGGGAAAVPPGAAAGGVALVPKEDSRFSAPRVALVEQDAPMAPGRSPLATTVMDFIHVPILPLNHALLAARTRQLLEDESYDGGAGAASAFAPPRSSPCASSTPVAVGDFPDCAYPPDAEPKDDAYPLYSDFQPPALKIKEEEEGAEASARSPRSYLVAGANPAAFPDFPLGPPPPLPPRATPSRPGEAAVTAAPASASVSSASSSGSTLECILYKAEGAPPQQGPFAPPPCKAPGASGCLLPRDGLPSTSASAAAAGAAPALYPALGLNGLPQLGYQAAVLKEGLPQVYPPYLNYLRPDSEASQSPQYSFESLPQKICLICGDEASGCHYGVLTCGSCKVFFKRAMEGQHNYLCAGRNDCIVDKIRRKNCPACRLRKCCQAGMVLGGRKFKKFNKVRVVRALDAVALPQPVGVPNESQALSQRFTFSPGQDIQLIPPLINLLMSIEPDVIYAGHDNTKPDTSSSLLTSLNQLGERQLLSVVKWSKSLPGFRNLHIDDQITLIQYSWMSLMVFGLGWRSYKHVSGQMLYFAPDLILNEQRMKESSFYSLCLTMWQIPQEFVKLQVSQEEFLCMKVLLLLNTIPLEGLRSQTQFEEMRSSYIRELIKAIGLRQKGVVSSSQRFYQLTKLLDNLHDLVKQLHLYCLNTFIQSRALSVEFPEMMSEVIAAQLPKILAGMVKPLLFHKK
Sequence of Thyrotropin receptor (Homo sapiens) (P16473 whole entry, looked up): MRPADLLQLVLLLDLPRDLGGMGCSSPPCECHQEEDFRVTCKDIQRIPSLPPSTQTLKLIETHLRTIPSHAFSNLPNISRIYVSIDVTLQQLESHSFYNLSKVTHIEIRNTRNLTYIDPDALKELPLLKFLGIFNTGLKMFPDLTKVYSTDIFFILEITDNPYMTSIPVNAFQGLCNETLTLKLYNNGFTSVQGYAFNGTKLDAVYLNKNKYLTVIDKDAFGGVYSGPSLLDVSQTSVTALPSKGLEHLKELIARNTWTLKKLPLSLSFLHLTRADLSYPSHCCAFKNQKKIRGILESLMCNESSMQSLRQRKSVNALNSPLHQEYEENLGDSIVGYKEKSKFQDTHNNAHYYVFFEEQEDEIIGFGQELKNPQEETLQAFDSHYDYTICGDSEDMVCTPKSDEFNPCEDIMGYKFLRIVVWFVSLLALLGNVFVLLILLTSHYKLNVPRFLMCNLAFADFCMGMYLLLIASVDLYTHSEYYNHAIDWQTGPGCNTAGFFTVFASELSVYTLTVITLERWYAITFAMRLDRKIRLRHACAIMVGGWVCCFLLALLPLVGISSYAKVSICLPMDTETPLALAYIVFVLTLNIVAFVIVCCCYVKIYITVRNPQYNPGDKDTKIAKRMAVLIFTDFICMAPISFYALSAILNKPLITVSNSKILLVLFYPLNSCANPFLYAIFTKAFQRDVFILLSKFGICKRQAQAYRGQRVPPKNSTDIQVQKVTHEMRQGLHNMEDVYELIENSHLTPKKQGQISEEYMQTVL
Sequence of Nuclear receptor subfamily 1 group I member 2 (Homo sapiens) (O75469 whole entry, looked up): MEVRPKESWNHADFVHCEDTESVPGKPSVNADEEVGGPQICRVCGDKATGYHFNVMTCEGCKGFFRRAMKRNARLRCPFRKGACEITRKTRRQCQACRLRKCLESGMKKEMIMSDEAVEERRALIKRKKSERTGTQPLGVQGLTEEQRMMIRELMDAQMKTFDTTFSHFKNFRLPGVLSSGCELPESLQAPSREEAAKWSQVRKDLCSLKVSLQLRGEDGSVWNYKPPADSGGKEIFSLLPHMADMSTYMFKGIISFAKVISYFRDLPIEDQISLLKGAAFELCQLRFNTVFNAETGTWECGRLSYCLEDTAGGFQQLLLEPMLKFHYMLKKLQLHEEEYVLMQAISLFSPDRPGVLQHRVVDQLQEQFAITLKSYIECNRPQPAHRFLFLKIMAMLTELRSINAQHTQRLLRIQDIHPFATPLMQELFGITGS
Sequence of Thyrotropin-releasing hormone receptor (Homo sapiens) (P34981 whole entry, looked up): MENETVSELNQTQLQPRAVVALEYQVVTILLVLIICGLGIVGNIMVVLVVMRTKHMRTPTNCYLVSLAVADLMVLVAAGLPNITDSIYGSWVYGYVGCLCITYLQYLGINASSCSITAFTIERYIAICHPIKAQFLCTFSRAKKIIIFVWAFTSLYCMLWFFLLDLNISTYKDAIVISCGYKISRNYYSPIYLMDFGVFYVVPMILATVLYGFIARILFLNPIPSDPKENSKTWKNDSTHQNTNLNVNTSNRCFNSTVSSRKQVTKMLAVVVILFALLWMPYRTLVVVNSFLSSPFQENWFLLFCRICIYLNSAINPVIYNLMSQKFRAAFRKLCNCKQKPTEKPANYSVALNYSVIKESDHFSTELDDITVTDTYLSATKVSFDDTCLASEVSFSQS
Sequence of Nuclear receptor subfamily 1 group I member 2 (Rattus norvegicus) (Q9R1A7 whole entry, looked up): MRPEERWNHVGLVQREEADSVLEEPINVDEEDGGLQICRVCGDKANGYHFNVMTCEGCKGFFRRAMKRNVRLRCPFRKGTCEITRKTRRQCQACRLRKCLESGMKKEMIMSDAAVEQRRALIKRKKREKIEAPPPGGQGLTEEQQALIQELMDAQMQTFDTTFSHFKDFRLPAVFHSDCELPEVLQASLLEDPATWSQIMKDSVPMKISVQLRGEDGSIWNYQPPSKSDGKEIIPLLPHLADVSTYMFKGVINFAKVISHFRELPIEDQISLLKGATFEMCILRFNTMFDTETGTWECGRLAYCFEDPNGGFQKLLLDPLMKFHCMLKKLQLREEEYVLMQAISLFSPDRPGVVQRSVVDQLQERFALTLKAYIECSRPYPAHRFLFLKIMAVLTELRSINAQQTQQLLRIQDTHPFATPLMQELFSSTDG

Cc1cccn2c(=O)c(-c3nnn[nH]3)cnc12
inactive: activity change, negative = inhibition [1] -4.29% [at 19 µM] | activity change, negative = cytotoxicity [2] 5.01% [at 19 µM] | activation [3] 2.07% [at 19 µM] | Potency [4] | activity change, negative = cytotoxicity [5] 11.1% [at 19 µM] | viability change, negative = cytotoxic [6] 3.02% [at 15.8 µM] | activity change, negative = cytotoxicity [7] 2.08% [at 15.8 µM] | activation [8] -4.24% [at 15.8 µM] | activity change, negative = cytotoxicity [9] -2.85% [at 19 µM] | caspase activation [10] -1.09% [at 19 µM] | Potency [11] | caspase-3/7 activation [12] -1.17% [at 19 µM] | activity change, negative = cytotoxicity [13] -1.23% [at 19 µM] | activation [14] -6.8% [at 19 µM] | Potency [15] | Potency [16]

C=C(C)CS(=O)(=O)O
inactive: Potency [1] | Potency [2] | Potency [3] | Potency [4] | Potency [5] | Potency [6] | outcome [7] | outcome [8] | outcome [17] | Potency [9] | Potency [10] | Potency [11] | outcome [12] | Potency [13] | Potency [14]

CC/C=C\CC/C=C/C(OCC)OCC
inactive: Potency [1] | Potency [2] | Potency [3] | Potency [4] | Potency [5] | Potency [6] | outcome [7] | outcome [8] | Potency [9] | Potency [10] | Potency [11] | outcome [12] | Potency [13]
active: Potency [14] 24.3 µM

CCOC(C)(C)C
inactive: Potency [1] | Potency [2] | Potency [3] | Potency [4] | Potency [5] | Potency [6] | outcome [8] | outcome [17] | outcome [18] | Potency [9] | Potency [10] | Potency [11] | outcome [12] | Potency [13] | Potency [14]

CCN1CCC[C@H]1CNC(=O)c1cc(S(N)(=O)=O)ccc1OC
inactive: Potency [1] | Potency [2] | Potency [3] | Potency [19] | Potency [5] | Potency [6] | outcome [7] | outcome [8] | outcome [17] | outcome [18] | Potency [9] | Potency [10] | Potency [11] | outcome [12] | Potency [13]

C[C@H]1C[C@@H](O)CC(C)(C)C1
inactive: Potency [1] | Potency [2] | Potency [3] | Potency [4] | Potency [6] | outcome [7] | outcome [8] | outcome [17] | outcome [18] | Potency [9] | Potency [10] | Potency [11] | outcome [12] | Potency [13] | Potency [14]

CC(C)c1cc2c(cc1S(=O)(=O)O)[C@@]1(C)CCC[C@@](C)(C(=O)O)[C@@H]1CC2
inactive: Potency [1] | Potency [2] | Potency [3] | Potency [19] | Potency [5] | Potency [6] | outcome [7] | outcome [8] | outcome [17] | outcome [18] | Potency [9] | Potency [10] | Potency [11] | outcome [12] | Potency [13] | Potency [14] | max activation [20] 2.4% | Potency [15] | Potency [16]
